# Laboratory results as given in PubChem BioAssay (EPA / NIEHS).
# Calls of active or inactive are those of the source. The calls were made as follows: active = hit-call score of the fitted dose curve at least 0.9, where 1 is the maximum; inactive = score below 0.9.
# Read-out: Heat shock 70 kDa protein 1 (HSPA1A), gene 3303
# Experiment: LTEA_HepaRG_HSPA1A: Life Technologies and Expression Analysis (LTEA) Assay for Heat shock 70 kDa protein 1 (HSPA1A) using HepaRG (AID 2283502)
# Settings: mRNA level, 48 h; actives raise or lower the signal
# Protocol: LTEA_HepaRG is a cell based, multiplexed-readout assay that uses HepaRG, a human liver cell line, with measurements taken at 48 hours after chemical dosing on a 96-well plate.LTEA_HepaRG_HSPA1A is one of 102 assay component(s) measured in the LTEA HepaRG cell culture assay. It is a marker of Oxidative Stress.Data from the assay component LTEA_HepaRG_HSPA1A was analyzed into 1 endpoint. This assay endpoint, LTEA_HepaRG_HSPA1A, was analyzed with bidirectional fitting relative to DMSO as the negative control and baseline of activity. Using a type of inducible reporter, measures of mRNA induction for gain or loss-of-signal activity can be used to understand regulation of transcription factor activity. To generalize the intended target to other relatable targets, this assay endpoint is annotated to the dna binding intended target family, where the subfamily is heat shock protein.
# A total of 1060 chemcials from the ToxCast library were tested in eight-point concentration-response experiments. Cell culture and cytotoxicity assays were conducted at Thermo Fisher Scientific's Custom Services facility (Madison, WI). A single lot of human HepaRG cells (Thermo Fisher Scientific, Frederick, MD) was used for the cell culture experiments. 96-well format collagen type I coated plates of human HepaRG cells were prepared using established methods. Briefly, cryopreserved HepaRG cells were thawed, plated at a density of approximately 100,000 cells/well in HepaRG Thaw, Plate, and General Purpose media (HPRG770, Thermo Fisher Scientific), and incubated for 48 hours. 0.5% DMSO was selected as vehicle control to balance the requisite need of DMSO in HepaRG cultures to maintain differentiation (for example, baseline metabolism, proportions of hepatocytes vs. cholangiocytes), while enabling further hepatic receptor pathway activation (for example, PXR and CAR) in response to chemical exposure. 48 hours after plating, the culture medium was replaced with HepaRG Serum-Free Incudtion Media. Cells were exposed to each test chemical in duplicate and maintained in CO2 incubators for another 48 hours. Chemical plates were thawed to room temperature and 200x concentrations of treatment groups were prepared. 8-point conentration-reponse curves were made with the highest exposure at 100 uM, followed by half-log dilutions, all in 0.5% DMSO. Each test plate contained variouse controls, induction positive controls (1mM phenobarbital), cytotoxicity positive controls ([…] aflatoxin B1), vehicle controls (0.5% DMSO), and total lysis controls (0.5% DMSO). Cell morphology images were taken using an Essen IncuCyte FLR automated microscope, with six 96-well plates imaged in about 24 minutes. Images were captured and exported and JPEG files. Spent culture media was transfered to black-well plates for the LDH assay, and remaining media was sorted at -80 C for later use. Cells were treated with RLT buffer and frozen until shipped for gene expression analysis. Total RNA was isolated from the cell suspension in 75 uL of Buffer RLT (Qiagen, Germantown, MD 20874) by Quintiles/Expression Analysis (Durham, NC) using a custom isolation procedure. Total RNA from each plate well was transferred to a preamplification plate. Fluidigm's 96.96 Dynamic ArrayTM (Fluidigm, Amsterdam, the Netherlands) technology was used for gene expression analyses by quantitative reverse transcription polymerase chain reaction (qRT-PCR, performed by Quintiles/Expression Analysis, Durham, NC)89. Standard TaqManTM Assays (Applied Biosystems/ThermoFisher Scientific, Foster City, CA) were used to assess the expression of 93 genes selected based on their selectivity and sensitivity to important hepatic receptors known to be modulated by environmental chemicals; importance in human hepatocyte functionality; and hepatotoxicity. […]
Structure (SMILES),outcome,AC50
COc1ccc(O)c(C(C)(C)C)c1,inactive,–
ClC1=C(Cl)[C@]2(Cl)[C@@H]3[C@H]4C[C@H]([C@@H]5O[C@H]45)[C@@H]3[C@@]1(Cl)C2(Cl)Cl,inactive,–
Clc1ccc(Cl)cc1,inactive,–
C=CC(N)=O,inactive,–
Cc1ccccc1O,inactive,–
Nc1ccc(-c2ccc(N)cc2)cc1,inactive,–
Cc1ccccc1[N+](=O)[O-],inactive,–
Oc1ccc(C(c2ccc(O)cc2)(C(F)(F)F)C(F)(F)F)cc1,–,72.8 µM (active)
CC(C)C(=O)OCC(C)(C)C(OC(=O)C(C)C)C(C)C (stereo not given),inactive,–
CCC(C)(CC)c1cc(NC(=O)c2c(OC)cccc2OC)on1,inactive,–
ClC(Cl)=C(c1ccc(Cl)cc1)c1ccc(Cl)cc1,inactive,–
CCNc1nc(NC(C)C)nc(SC)n1,inactive,–
CC(C)(c1ccccc1)c1ccc(O)cc1,inactive,–
Cc1cccc(C)c1N,inactive,–
Oc1ccc(Cl)cc1Cl,inactive,–
Oc1c(Cl)c(Cl)c(Cl)c(Cl)c1Cl,–,6.34 µM (active)
ClC1=C(Cl)[C@]2(Cl)[C@@H]3[C@@H](Cl)[C@H]4O[C@H]4[C@@H]3C1(Cl)C2(Cl)Cl,inactive,–
CCSC(=O)N(CC)C1CCCCC1,inactive,–
CN(C)c1nc(=O)n(C2CCCCC2)c(=O)n1C,inactive,–
NS(=O)(=O)C(F)(F)C(F)(F)C(F)(F)C(F)(F)C(F)(F)C(F)(F)C(F)(F)C(F)(F)F,–,75.5 µM (active)

Structure (SMILES),outcome,AC50
Cc1cccc([N+](=O)[O-])c1,inactive,–
COS(=O)(=O)OC,inactive,–
c1ccc(-c2ccccc2)cc1,inactive,–
CCOP(=S)(OCC)SCSC(C)(C)C,inactive,–
CCOCCOC(C)=O,inactive,–
CCCCCCCCOC(=O)c1ccccc1C(=O)OCCCCCCCC,inactive,–
Nn1cnnc1,inactive,–
O=C(N[C@H]1CN2CCC1CC2)c1cc2ccoc2cn1,inactive,–
CC1=C2C[C@H]3[C@@H](CC=C4C[C@@H](O)CC[C@@]43C)[C@@H]2CC[C@]12O[C@@H]1C[C@H](C)CN[C@H]1[C@H]2C,inactive,–
O=C(O)C(F)(F)C(F)(F)C(F)(F)C(F)(F)C(F)(F)C(F)(F)C(F)(F)C(F)(F)C(F)(F)F,inactive,–
O=S(=O)(O)C(F)(F)C(F)(F)C(F)(F)C(F)(F)F,inactive,–
CC(c1ccc(O)cc1)(c1ccc(O)cc1)c1ccc(O)cc1,inactive,–
CC#Cc1cc(C)nc(Nc2ccccc2)n1,inactive,–
Cc1cc(O)ccc1Cl,inactive,–
CCCN(CCC)N=O,inactive,–
Cc1cc2c3c(c1)C(c1ccccc1)=N[C@@H](NC(=O)c1ccncc1)C(=O)N3CC2,–,50 µM (active)
O=S(=O)(O)C(F)(F)C(F)(F)C(F)(F)C(F)(F)C(F)(F)C(F)(F)F,inactive,–
CCC(C)c1cc([N+](=O)[O-])cc([N+](=O)[O-])c1O (stereo not given),–,2.49 µM (active)
CO/C=C(/C(=O)OC)c1ccccc1COc1cccc(C(F)(F)F)n1,inactive,–
Clc1ccc(C(c2ccccc2Cl)C(Cl)(Cl)Cl)cc1 (stereo not given),–,12 µM (active)
